Measurements published in PubChem BioAssay AID1159580 (chemical genetic matrix, 2015).
Several values for one entry are separate records, joined by “and”; a condition that tells them apart may be missing. Identical values can stand only once. About 2,000 (36%) of roughly 5,500 compounds were called active. Roughly 18% stayed inconclusive and do not appear here. Cut-off read from the data, not from the text of the source: active = normalized growth mostly below about 0.91 (no sharp cut-off); inconclusive = no clear call, values can overlap the other calls; inactive = mostly above about 0.92. This is one part of the list.

Experiment: chemical genetic growth profiling, strain panel (AID 1159580);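 note: tested at 20 µM; growth read once vehicle control cultures reached saturation at 30 °C; 1 = growth at the plate median or of vehicle wells; lower values mean less growth of the strain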
Settings: S. cerevisiae deletion strains, growth OD
[1] = locus YAL013W, strain DEP1, active compounds read low
[2] = locus YAL040C, strain CLN3, active compounds read low
[3] = locus YCL061C, strain MRC1 (second series), active compounds read low
[4] = locus YDR363W, strain ESC2, active compounds read low
[5] = locus YER002W, strain NOP16, active compounds read low
[6] = locus YNL128W, strain TEP1, active compounds read low
[7] = locus YNL153C, strain GIM3, active compounds read low
[8] = locus YNL175C, strain NOP13, active compounds read low
[9] = locus YNL197C, strain WHI3, active compounds read low
[10] = locus YNL224C, strain SQS1, active compounds read low
[11] = locus YOR083W, strain WHI5 (second series), active compounds read low
[12] = locus YMR307W, strain GAS1, active compounds read low
[13] = locus YDR150W, strain NUM1, active compounds read low
[14] = locus YJR075W, strain HOC1, active compounds read low

Measured: normalized growth

CCC(CO)NC(=O)C1C=C2c3cccc4[nH]cc(c34)CC2N(C)C1 (stereo unspecified)
inactive: [1] 0.986 | [2] 0.999 | [3] 1 | [4] 0.991 | [5] 0.99 | locus YGR078C, strain PAC10, active compounds read low 0.977 | [6] 0.997 | [7] 1.02 | [8] 0.996 | [9] 0.978 | [10] 0.995 | [11] 0.996

O=C1CCC(c2ccc(-n3ccnc3)cc2)=NN1
inactive: [1] 0.984 | [2] 0.943 | [3] 1 | [4] 1 | [5] 1.01 | locus YMR263W, strain SAP30, active compounds read low 1 | [12] 1.05 | [8] 0.987 | [9] 0.979 | [10] 0.994 | [11] 0.994

N[C@@H](COP(=O)(O)O)C(=O)O
inactive: [2] 0.991 | [3] 0.989 | [13] 1.01 | [4] 1.01 | [5] 1 | [14] 0.984 | [8] 1.01 | [9] 0.984 | [10] 0.992 | locus YNL322C, strain KRE1, active compounds read low 1.01 | [11] 1.01 | locus YPL055C, strain LGE1, active compounds read low 1.01 | locus YPL241C, strain CIN2, active compounds read low 0.997

Cc1[nH]ccc2c1[nH]c1cc(=O)ccc12
inactive: [1] 1.02 | locus YAL021C, strain ccr4, active compounds read low 0.989 | locus YAL026C, strain drs2, active compounds read low 1.01 | locus YAL030W, strain snc1, active compounds read low 0.995 | locus YBL061C, strain skt5, active compounds read low 0.993 | locus YBR009C, strain hhf1, active compounds read low 1.01 | locus YBR021W, strain FUR4, active compounds read low 1.03 | locus YBR023C, strain chs3, active compounds read low 1 | locus YBR171W, strain sec66, active compounds read low 0.999 | locus YBR229C, strain ROT2, active compounds read low 1.01 | locus YBR231C, strain swc5, active compounds read low 0.975 | locus YBR279W, strain paf1, active compounds read low 1.01 | locus YCL011C, strain gbp2, active compounds read low 1 | locus YCL016C, strain dcc1, active compounds read low 1 | locus YCL029C, strain bik1, active compounds read low 0.986 | locus YCL061C, strain MRC1, active compounds read low 1 | locus YCL069W, strain vba3, active compounds read low 0.995 | locus YCR088W, strain abp1, active compounds read low 0.998 | locus YDL005C, strain med2, active compounds read low 0.996 | locus YDL035C, strain GPR1, active compounds read low 1.03 | locus YDL040C, strain nat1, active compounds read low 0.993 | locus YDL074C, strain BRE1, active compounds read low 1.04 | locus YDL101C, strain DUN1, active compounds read low 1.01 | locus YDL185W, strain tfp1, active compounds read low 0.996 | locus YDL192W, strain arf1, active compounds read low 0.991 | locus YDR001C, strain nth1, active compounds read low 1.01 | locus YDR069C, strain doa4, active compounds read low 1.01 | locus YDR101C, strain arx1, active compounds read low 0.985 | locus YDR137W, strain rgp1, active compounds read low 1 | [13] 1 | locus YDR159W, strain sac3, active compounds read low 0.978 | locus YDR162C, strain NBP2, active compounds read low 1.03 | locus YDR195W, strain ref2 0.996 | locus YDR297W, strain sur2, active compounds read low 1 | locus YDR318W, strain mcm21, active compounds read low 0.993 | locus YDR334W, strain swr1, active compounds read low 1 | locus YDR335W, strain msn5, active compounds read low 0.995 | locus YDR388W, active compounds read low 0.988 | locus YDR392W, strain spt3, active compounds read low 0.96 | locus YDR502C, strain sam2, active compounds read low 0.992 | locus YEL003W, strain gim4, active compounds read low 0.997 | locus YEL037C, strain rad23, active compounds read low 0.993 | locus YEL061C, strain CIN8 (second series), active compounds read low 0.989 | locus YEL061C, strain CIN8, active compounds read low 1.01 | locus YER015W, strain faa2, active compounds read low 1 | locus YER016W, strain bim1, active compounds read low 0.997 | locus YER110C, active compounds read low 0.98 | locus YER111C, strain swi4, active compounds read low 0.989 | locus YER155C, strain BEM2 (second series), active compounds read low 0.973 | locus YER155C, strain BEM2, active compounds read low 1.02 | locus YER167W, strain BCK2, active compounds read low 1.03 | locus YFR010W, strain ubp6, active compounds read low 0.995 | locus YGL078C, strain dbp3, active compounds read low 0.992 | locus YGL086W, strain mad1, active compounds read low 1.01 | locus YGL167C, strain pmr1, active compounds read low 0.993 | locus YGL173C, strain kem1, active compounds read low 1 | locus YGL227W, strain vid30, active compounds read low 0.995 | locus YGL240W, strain doc1, active compounds read low 0.995 | locus YGL248W, strain PDE1, active compounds read low 1.02 | locus YGL253W, strain hxk2, active compounds read low 1 | locus YGR135W, strain pre9, active compounds read low 0.999 | locus YGR252W, strain gcn5, active compounds read low 1.01 | locus YHR013C, strain ard1, active compounds read low 1 | locus YHR027C, strain rpn1, active compounds read low 1 | locus YHR030C, strain SLT2, active compounds read low 1.01 and 0.992 | locus YHR079C, strain IRE1 (second series), active compounds read low 0.991 | locus YHR079C, strain IRE1, active compounds read low 0.989 | locus YHR094C, strain hxt1, active compounds read low 0.986 | locus YHR129C, strain ARP1, active compounds read low 1.03 | locus YHR142W, strain chs7, active compounds read low 1 | locus YHR200W, strain rpn10, active compounds read low 0.993 | locus YIL066C, strain RNR3, active compounds read low 1.04 | locus YIL073C, strain SPO22, active compounds read low 1.02 | locus YIL125W, strain kgd1, active compounds read low 0.993 | locus YIR030C, strain dcg1, active compounds read low 0.991 | locus YJL092W, strain hpr5, active compounds read low 0.999 | locus YJL095W, strain BCK1 (second series), active compounds read low 0.995 | locus YJL095W, strain BCK1, active compounds read low 1.01 and 1.02 | locus YJL115W, strain asf1, active compounds read low 0.994 | locus YJL129C, strain trk1, active compounds read low 1 | locus YJL134W, strain LCB3, active compounds read low 1 | locus YJL154C, strain vps35, active compounds read low 0.997 | locus YJL164C, strain tpk1, active compounds read low 0.996 | locus YJL166W, strain qcr8, active compounds read low 0.995 | locus YJL168C, strain set2, active compounds read low 0.986 | locus YJL187C, strain SWE1 (second series), active compounds read low 1.02 | locus YJL187C, strain SWE1, active compounds read low 0.996 | locus YJR043C, strain POL32, active compounds read low 1.04 | locus YJR066W, strain TOR1, active compounds read low 0.947 | [14] 1.02 | locus YKL009W, strain mrt4, active compounds read low 0.995 | locus YKL068W, active compounds read low 0.997 | locus YKL085W, strain MDH1 (second series), active compounds read low 1.01 | locus YKL085W, strain MDH1, active compounds read low 1.01 | locus YKL160W, strain elf1, active compounds read low 1 | locus YKL190W, strain CNB1, active compounds read low 0.987 | locus YKR001C, strain vps1, active compounds read low 0.987 | locus YKR026C, strain gcn3, active compounds read low 1 | locus YKR091W, strain srl3, active compounds read low 0.992 | locus YLL001W, strain dnm1, active compounds read low 0.994 | locus YLL026W, active compounds read low 1 | locus YLL041C, strain sdh2, active compounds read low 0.999 | locus YLR027C, strain aat2, active compounds read low 0.998 | locus YLR039C, strain RIC1, active compounds read low 1.06 | locus YLR058C, strain SHM2, active compounds read low 1.01 | locus YLR102C, strain apc9, active compounds read low 0.993 | locus YLR113W, strain HOG1, active compounds read low 1.02 | locus YLR221C, strain rsa3, active compounds read low 1.01 | locus YLR258W, strain gsy2, active compounds read low 0.995 | locus YLR262C, strain YPT6 (second series), active compounds read low 0.998 | locus YLR262C, strain YPT6, active compounds read low 1.09 | locus YLR268W, strain sec22, active compounds read low 0.984 | locus YLR320W, strain mms22, active compounds read low 0.999 | locus YLR330W, strain CHS5, active compounds read low 1 | locus YLR342W, strain FKS1 (second series), active compounds read low 1.03 | locus YLR342W, strain FKS1, active compounds read low 0.994 | locus YLR357W, strain rsc2, active compounds read low 0.99 | locus YLR370C, strain arc18, active compounds read low 1 | locus YLR371W, strain rom2, active compounds read low 0.983 | locus YLR384C, strain iki3, active compounds read low 0.999 | locus YLR418C, strain cdc73, active compounds read low 0.997 | locus YML016C, strain PPZ1, active compounds read low 1.01 | locus YML032C, strain rad52, active compounds read low 0.999 | locus YML120C, strain ndi1, active compounds read low 0.992 | locus YML124C, strain tub3, active compounds read low 1 | locus YMR058W, strain fet3, active compounds read low 1 | locus YMR078C, strain ctf18, active compounds read low 0.985 | locus YMR125W, strain sto1, active compounds read low 0.986 | locus YMR129W, active compounds read low 0.995 | locus YMR205C, strain PFK2, active compounds read low 0.983 | locus YMR223W, strain ubp8, active compounds read low 1.01 | locus YMR231W, strain pep5, active compounds read low 0.999 | [12] 1.09 | locus YNL067W, strain RPL9B, active compounds read low 1 | locus YNL071W, strain lat1, active compounds read low 1 | [6] 1.02 | [7] 1 | locus YNL183C, strain NPR1, active compounds read low 0.97 | locus YNL209W, strain ssb2, active compounds read low 1 | locus YNL233W, strain BNI4, active compounds read low 1.01 | locus YNL248C, strain rpa49, active compounds read low 0.995 | locus YNL250W, strain rad50, active compounds read low 1.01 | locus YNL271C, strain bni1, active compounds read low 0.988 | locus YNL298W, strain CLA4, active compounds read low 1.02 | locus YNL307C, strain MCK1, active compounds read low 0.988 | locus YNL322C, strain KRE1 (second series), active compounds read low 0.997 | locus YNR049C, strain mso1, active compounds read low 1 | locus YNR052C, strain pop2, active compounds read low 1 | locus YOL012C, strain htz1 0.948 | locus YOL147C, strain pex11, active compounds read low 0.986 | locus YOR001W, strain rrp6, active compounds read low 0.999 | locus YOR061W, strain CKA2, active compounds read low 1.01 | locus YOR069W, strain VPS5, active compounds read low 1.01 | locus YOR070C, strain gyp1, active compounds read low 0.998 | locus YOR080W, strain dia2, active compounds read low 0.996 | locus YOR083W, strain WHI5, active compounds read low 0.993 | locus YOR106W, strain vam3, active compounds read low 1 | locus YOR136W, strain idh2, active compounds read low 0.991 | locus YOR144C, strain elg1, active compounds read low 0.983 | locus YOR184W, strain ser1, active compounds read low 1 | locus YOR231W, strain MKK1, active compounds read low 1.01 | locus YOR265W, strain rbl2, active compounds read low 0.996 | locus YOR270C, strain vph1, active compounds read low 1.01 | locus YOR290C, strain snf2, active compounds read low 0.989 | locus YOR316C, strain cot1, active compounds read low 0.991 | locus YPL051W, strain arl3, active compounds read low 1 | locus YPL078C, strain atp4, active compounds read low 1.01 | locus YPL106C, strain sse1, active compounds read low 0.987 | locus YPL240C, strain hsp82, active compounds read low 0.99 | locus YPL256C, strain CLN2, active compounds read low 1.03 | locus YPR119W, strain clb2, active compounds read low 0.987 | locus YPR141C, strain kar3, active compounds read low 0.994 | locus YPR163C, strain tif3, active compounds read low 0.986 | locus YPR167C, strain met16, active compounds read low 0.996 | strain wtn01, active compounds read low 0.984
